KDM5B inh – blocks human KDM5B histone demethylase activity; AID 1347165; KDM5B demethylase, FDH-coupled NADH fluorescence (FDH is formaldehyde dehydrogenase); actives 2.6% (n = 220,000); Q9UGL1; Potency, µM (series often up to 57.7 µM), usual class: inhibitors; active means well fitted inhibition curve with a large enough effect; further: 0% is about no effect; nearly all actives have a fitted effect of over 70% in size
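Here, H3K4me3 peptide (12.5 µM in substrate mix) is demethylated by KDM5BΔAP, 200 nM final, after 10 min compound exposure. Formaldehyde product is coupled through FDH (0.25 U/mL in mix) to NADH fluorescence; 30-min ΔRFU feeds dose-response curves.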
Numbers without * were called inactive; i = inactive. This is one part of a sample in which hits are shown more often than they occur. Potency means the concentration at half of the fitted maximal effect.

SMILES	KDM5B inh
CCCCC(CC)C(=O)Nc1cccc2ccccc12 (centres undefined)	i
CCC(CC)NC(=O)C1CCc2ncc(-c3ccsc3)n2C1 (centres undefined)	i
Cc1sc(NC(=O)Cn2cnc3c2c(=O)n(C)c(=O)n3C)nc1-c1ccc(OC(F)F)cc1	i
CC(=O)Nc1ccc(NC(=O)c2cnc3ccccc3n2)cc1	i
COc1cccc(C(=O)Nc2ccc(NS(=O)(=O)c3ccc4c(c3)OCCCO4)cc2)c1	i
CCn1cc(CN2CCN(C(=O)c3ccco3)CC2)ccc1=O	i
Cc1ccc(S(=O)(=O)NCc2ccc(N3CCCC3)nc2)cc1C	i
CCOC(=O)c1cnc(Nc2ccccc2OCC)c2ccccc12	i
CC1Oc2ccc(NC(=O)c3cccs3)cc2CN(Cc2ccc(F)cc2)C1=O (centres undefined)	i
Cc1ccc(C2=NC3(CCN(C(=O)c4cccc(N(C)C)c4)CC3)ON2)cc1	i
CCOC(=O)CCOC(=O)c1ccc(COc2ccc3ccccc3c2)o1	i
CN(C)CCNC(=O)c1nc2nc(-c3ccccc3)c(-c3cccc(Cl)c3)cc2n1C	i
CC1(C)CC(Nc2nccc(C(F)(F)F)n2)CC(C)(C)N1	i
COc1ccc(CCNC(=O)c2ccccc2C(=O)NCCc2ccc(OC)cc2)cc1	i
O=C(c1ccccc1F)N1CCc2nc(-c3ccccc3)nc(-c3ccc(Cl)cc3)c2C1	i
Cc1ccc(C(C)C)cc1C(=O)CC1(O)C(=O)N(C(C)C)c2ccccc21 (centres undefined)	i
Cc1cccc2[nH]cc(C=O)c12	i
COc1ccc(Cl)cc1-c1ccc2c(c1)C(=O)N1CCN(C(=O)c3cccs3)C[C@@H]1C(=O)N2	28µM*
NC(=O)c1cccc(-c2cc3c(cn2)CN(Cc2ccccc2)CCN3)c1	32µM*
Cc1nn(-c2ccc(F)cc2)c(Oc2ccc(F)cc2F)c1CCC(=O)NCc1ccco1	i
O=C(COC(=O)C12CC3CC(CC(O)(C3)C1)C2)Nc1ccc([N+](=O)[O-])cc1Cl	i
O=C1OCCCN1CCNc1ccc(-c2nc(-c3ccccc3F)no2)cn1	28µM*
CCOC(=O)c1c(C)[nH]c(C)c1C(=O)Cn1cnc2ccccc2c1=O	i
CC(=O)c1c(C)n(-c2cccc3ccccc23)c2ccc(O)cc12	i
Cc1cccc(C)c1NC(=O)C(=O)c1c[nH]c2ccccc12	i
SMILES	KDM5B inh
COCCCNc1ncnc2c1nc1n2CCCC1	i
O=C(Nc1ccccc1)c1ccc2c(c1)OCCN(c1ccccc1)C2	28µM*
O=C(Nc1ccc2oc(-c3cccc(I)c3)nc2c1)c1ccc2c(c1)OCO2	i
COc1ccccc1-c1cc(C(=O)NCCc2ccc(Cl)cc2)nc2c1cnn2C	79µM*
O=C(/C=C/N1CCCCC1)c1ccc(Br)cc1	i
O=C(COc1ccccc1)N1CCC(N2CC3CC(C2)[C@H]2CCCC(=O)N2C3)CC1 (some centres undefined)	22µM*
CCCCn1nc(C(=O)N[C@@H](Cc2ccccc2)C(=O)O)c2ccccc2c1=O	i
S=C(NCCc1ccccc1)N/N=C/c1cccc(Br)c1	i
Cc1cccc(N(C)S(=O)(=O)c2c(-c3cccc(F)c3)csc2C(=O)NCc2ccccn2)c1	i
Cc1ccc(N2NC3(CCCC(C)C3)NC2=S)cc1C (centres undefined)	i
COCC(C)Nc1nccc(C2(c3ccccc3Cl)CCNCC2)n1 (centres undefined)	22µM*
COc1ccccc1C(=O)Oc1ccc2c(=O)c(-c3ccccc3OC)coc2c1	i
CCN(CC)Cc1ccc(CNC(=O)c2c(C)[nH]c3ccccc23)cc1	i
Cc1noc(C)c1-c1cnc(NC(=O)c2ccc(Cl)cc2)c2c1CCO2	i
Cc1oc(C(O)c2ccccc2F)nc1C(=O)Nc1ccccc1 (centres undefined)	i
COc1ccc(-c2cnc3[nH]cc(CC(=O)NCCN(C)C)c3c2)cc1	40µM*
CC(C)=CC(=O)NC12CC3CC(CC(C3)C1)C2	i
CCN(CC)C(=S)Sc1ccc([N+](=O)[O-])cc1	i
O=C(NC1CCCc2ccccc21)c1ccc2ccccc2n1 (centres undefined)	i
CC(=O)Nc1cccc(-c2nc(-c3c(C)noc3C)cc3cc(CO)oc23)c1	40µM*
CCCN(CCN(C)C)C(=O)Nc1sc(C(=O)OCC)c(C)c1C(=O)OCC	i
COc1ccc(N2CC(c3noc(-c4cccc(F)c4)n3)CC2=O)cc1 (centres undefined)	i
Cc1ccc2[nH]c(C)c(CCN(Cc3cccs3)C(=S)NC(C)(C)C)c2c1	i

Screening data (PubChem)
